Measurements: PubChem BioAssay AID1159580 (chemical genetic matrix, 2015)
Several values for one entry are separate records, joined by “and”; a condition that tells them apart may be missing. Equal entries are not always repeated. Hit rate of the full screen: of about 5,500 compounds, about 2,000 (36%) were called active. Not shown: some 18% with an inconclusive outcome. No stated cut-off is given here; in the data, active means normalized growth mostly below about 0.91 (no sharp cut-off); inconclusive means no clear call, values can overlap the other calls; inactive means mostly above about 0.92. This is one part of the list.

Assay: chemical genetic growth profiling, strain panel (AID 1159580);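 further: tested at 20 µM; growth read once vehicle control cultures reached saturation at 30 °C; 1 = growth at the plate median or of vehicle wells; lower values mean less growth of the strain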
Conditions: S. cerevisiae deletion strains, growth OD

Measured: normalized growth

CCC(C)C(NC)C(=O)O (centres undefined)
inactive: locus YAL013W, strain DEP1, active compounds read low 1.02 | locus YAL021C, strain ccr4, active compounds read low 1.03 | locus YAL026C, strain drs2, active compounds read low 1.02 | locus YAL030W, strain snc1, active compounds read low 1.01 | locus YBL061C, strain skt5, active compounds read low 1.03 | locus YBR009C, strain hhf1, active compounds read low 1.02 | locus YBR021W, strain FUR4, active compounds read low 1.01 | locus YBR023C, strain chs3, active compounds read low 1.02 | locus YBR171W, strain sec66, active compounds read low 1.05 | locus YBR229C, strain ROT2, active compounds read low 0.947 | locus YBR231C, strain swc5, active compounds read low 1.01 | locus YBR279W, strain paf1, active compounds read low 1.01 | locus YCL011C, strain gbp2, active compounds read low 1.02 | locus YCL016C, strain dcc1, active compounds read low 1.03 | locus YCL029C, strain bik1, active compounds read low 0.982 | locus YCL061C, strain MRC1, active compounds read low 1.03 | locus YCL069W, strain vba3, active compounds read low 1.02 | locus YCR088W, strain abp1, active compounds read low 1 | locus YDL005C, strain med2, active compounds read low 1.02 | locus YDL035C, strain GPR1, active compounds read low 0.981 | locus YDL040C, strain nat1, active compounds read low 1.01 | locus YDL074C, strain BRE1, active compounds read low 1.01 | locus YDL101C, strain DUN1, active compounds read low 0.983 | locus YDL134C, strain PPH21, active compounds read low 0.984 | locus YDL185W, strain tfp1, active compounds read low 0.986 | locus YDL192W, strain arf1, active compounds read low 1 | locus YDR001C, strain nth1, active compounds read low 1.02 | locus YDR069C, strain doa4, active compounds read low 1.02 | locus YDR101C, strain arx1, active compounds read low 1 | locus YDR137W, strain rgp1, active compounds read low 1.06 | locus YDR159W, strain sac3, active compounds read low 1.02 | locus YDR162C, strain NBP2, active compounds read low 0.966 | locus YDR195W, strain ref2 0.985 | locus YDR297W, strain sur2, active compounds read low 1.01 | locus YDR318W, strain mcm21, active compounds read low 0.985 | locus YDR334W, strain swr1, active compounds read low 1.02 | locus YDR335W, strain msn5, active compounds read low 1.01 | locus YDR388W, active compounds read low 0.994 | locus YDR392W, strain spt3, active compounds read low 0.986 | locus YDR502C, strain sam2, active compounds read low 0.997 | locus YEL003W, strain gim4, active compounds read low 1.01 | locus YEL037C, strain rad23, active compounds read low 1.02 | locus YEL061C, strain CIN8 (second series), active compounds read low 1.02 | locus YEL061C, strain CIN8, active compounds read low 0.983 | locus YER015W, strain faa2, active compounds read low 1.02 | locus YER016W, strain bim1, active compounds read low 1.01 | locus YER110C, active compounds read low 0.979 | locus YER111C, strain swi4, active compounds read low 1.03 | locus YER155C, strain BEM2 (second series), active compounds read low 1.01 | locus YER155C, strain BEM2, active compounds read low 1 | locus YER167W, strain BCK2, active compounds read low 0.975 | locus YFR010W, strain ubp6, active compounds read low 1.03 | locus YGL078C, strain dbp3, active compounds read low 0.999 | locus YGL086W, strain mad1, active compounds read low 1.01 | locus YGL167C, strain pmr1, active compounds read low 1.02 | locus YGL173C, strain kem1, active compounds read low 1.03 | locus YGL227W, strain vid30, active compounds read low 1.02 | locus YGL240W, strain doc1, active compounds read low 1.01 | locus YGL248W, strain PDE1, active compounds read low 0.982 | locus YGL253W, strain hxk2, active compounds read low 1.02 | locus YGR135W, strain pre9, active compounds read low 0.99 | locus YGR252W, strain gcn5, active compounds read low 0.986 | locus YHR013C, strain ard1, active compounds read low 1.03 | locus YHR027C, strain rpn1, active compounds read low 1.03 | locus YHR030C, strain SLT2, active compounds read low 0.985 and 1.06 | locus YHR079C, strain IRE1 (second series), active compounds read low 0.991 | locus YHR079C, strain IRE1, active compounds read low 1.09 | locus YHR094C, strain hxt1, active compounds read low 0.977 | locus YHR129C, strain ARP1, active compounds read low 0.99 | locus YHR142W, strain chs7, active compounds read low 1.02 | locus YHR200W, strain rpn10, active compounds read low 0.986 | locus YIL066C, strain RNR3, active compounds read low 0.944 | locus YIL073C, strain SPO22, active compounds read low 0.972 | locus YIL125W, strain kgd1, active compounds read low 0.982 | locus YIR030C, strain dcg1, active compounds read low 0.99 | locus YJL092W, strain hpr5, active compounds read low 1.03 | locus YJL095W, strain BCK1 (second series), active compounds read low 1.01 | locus YJL095W, strain BCK1, active compounds read low 1.05 | locus YJL115W, strain asf1, active compounds read low 1.03 | locus YJL129C, strain trk1, active compounds read low 1.05 | locus YJL134W, strain LCB3, active compounds read low 0.967 | locus YJL154C, strain vps35, active compounds read low 1.01 | locus YJL164C, strain tpk1, active compounds read low 1.03 | locus YJL166W, strain qcr8, active compounds read low 1.02 | locus YJL168C, strain set2, active compounds read low 0.993 | locus YJL187C, strain SWE1 (second series), active compounds read low 1 | locus YJL187C, strain SWE1, active compounds read low 1.01 | locus YJR043C, strain POL32, active compounds read low 0.969 | locus YJR066W, strain TOR1, active compounds read low 1 | locus YKL009W, strain mrt4, active compounds read low 1.01 | locus YKL068W, active compounds read low 0.973 | locus YKL085W, strain MDH1 (second series), active compounds read low 0.979 | locus YKL085W, strain MDH1, active compounds read low 0.979 | locus YKL160W, strain elf1, active compounds read low 1.02 | locus YKL190W, strain CNB1, active compounds read low 1 | locus YKR001C, strain vps1, active compounds read low 1 | locus YKR026C, strain gcn3, active compounds read low 1.02 | locus YKR091W, strain srl3, active compounds read low 1 | locus YLL001W, strain dnm1, active compounds read low 1.03 | locus YLL026W, active compounds read low 1.01 | locus YLL041C, strain sdh2, active compounds read low 1.02 | locus YLR027C, strain aat2, active compounds read low 1.02 | locus YLR039C, strain RIC1, active compounds read low 0.995 | locus YLR058C, strain SHM2, active compounds read low 0.935 | locus YLR102C, strain apc9, active compounds read low 0.985 | locus YLR113W, strain HOG1, active compounds read low 1.09 | locus YLR221C, strain rsa3, active compounds read low 1.03 | locus YLR258W, strain gsy2, active compounds read low 1.01 | locus YLR262C, strain YPT6 (second series), active compounds read low 1.05 | locus YLR262C, strain YPT6, active compounds read low 0.989 | locus YLR268W, strain sec22, active compounds read low 1.03 | locus YLR320W, strain mms22, active compounds read low 1.03 | locus YLR330W, strain CHS5, active compounds read low 0.987 | locus YLR342W, strain FKS1 (second series), active compounds read low 0.977 | locus YLR342W, strain FKS1, active compounds read low 1.01 | locus YLR357W, strain rsc2, active compounds read low 1.02 | locus YLR370C, strain arc18, active compounds read low 1.03 | locus YLR371W, strain rom2, active compounds read low 0.982 | locus YLR384C, strain iki3, active compounds read low 1.01 | locus YLR418C, strain cdc73, active compounds read low 0.971 | locus YML016C, strain PPZ1, active compounds read low 0.992 | locus YML032C, strain rad52, active compounds read low 0.963 | locus YML120C, strain ndi1, active compounds read low 1.01 | locus YML124C, strain tub3, active compounds read low 0.997 | locus YMR058W, strain fet3, active compounds read low 1.03 | locus YMR078C, strain ctf18, active compounds read low 0.985 | locus YMR125W, strain sto1, active compounds read low 1.01 | locus YMR129W, active compounds read low 1.02 | locus YMR205C, strain PFK2, active compounds read low 1.03 | locus YMR223W, strain ubp8, active compounds read low 0.991 | locus YMR231W, strain pep5, active compounds read low 1.01 | locus YMR307W, strain GAS1, active compounds read low 1.02 | locus YNL067W, strain RPL9B, active compounds read low 1.03 | locus YNL071W, strain lat1, active compounds read low 1.02 | locus YNL128W, strain TEP1, active compounds read low 0.986 | locus YNL183C, strain NPR1, active compounds read low 0.998 | locus YNL209W, strain ssb2, active compounds read low 1.01 | locus YNL233W, strain BNI4, active compounds read low 1.04 | locus YNL248C, strain rpa49, active compounds read low 1.02 | locus YNL250W, strain rad50, active compounds read low 0.962 | locus YNL271C, strain bni1, active compounds read low 0.992 | locus YNL298W, strain CLA4, active compounds read low 0.988 | locus YNL307C, strain MCK1, active compounds read low 0.988 | locus YNL322C, strain KRE1 (second series), active compounds read low 1.02 | locus YNR049C, strain mso1, active compounds read low 1.02 | locus YNR052C, strain pop2, active compounds read low 1.01 | locus YOL012C, strain htz1 0.872 | locus YOL147C, strain pex11, active compounds read low 0.976 | locus YOR001W, strain rrp6, active compounds read low 1.02 | locus YOR061W, strain CKA2, active compounds read low 0.961 | locus YOR069W, strain VPS5, active compounds read low 0.984 | locus YOR070C, strain gyp1, active compounds read low 1.03 | locus YOR080W, strain dia2, active compounds read low 1.02 | locus YOR083W, strain WHI5, active compounds read low 1.02 | locus YOR106W, strain vam3, active compounds read low 1.02 | locus YOR136W, strain idh2, active compounds read low 0.994 | locus YOR144C, strain elg1, active compounds read low 0.993 | locus YOR184W, strain ser1, active compounds read low 0.989 | locus YOR231W, strain MKK1, active compounds read low 1.08 | locus YOR265W, strain rbl2, active compounds read low 1.01 | locus YOR270C, strain vph1, active compounds read low 1.05 | locus YOR290C, strain snf2, active compounds read low 1.02 | locus YOR316C, strain cot1, active compounds read low 0.993 | locus YPL051W, strain arl3, active compounds read low 1.04 | locus YPL078C, strain atp4, active compounds read low 1.02 | locus YPL106C, strain sse1, active compounds read low 1.01 | locus YPL240C, strain hsp82, active compounds read low 1 | locus YPL241C, strain CIN2, active compounds read low 0.98 | locus YPL256C, strain CLN2, active compounds read low 1.09 | locus YPR119W, strain clb2, active compounds read low 0.991 | locus YPR141C, strain kar3, active compounds read low 0.978 | locus YPR163C, strain tif3, active compounds read low 0.985 | locus YPR167C, strain met16, active compounds read low 0.989 | strain wtn01, active compounds read low 1.01
